Molecules are shown by their SMILES. Among all 200,000 compounds or so, about 780 (0.39%) were called active. This is one part of a sample in which actives are shown more often than they occur. Values without a mark were called inactive. Rule as the data show it: active = TR-FRET ratio above about 2000; inactive = the rest.

The assay can be described thus: detection-format interference in TR-FRET ratio – biochemical, artefact control for PPARgamma SRC-2 agonist project, primary screen (AID 1049). The note with it: TR-FRET artefact counter-screen; at 8 µM; active compounds read high. (In general: TR-FRET usually uses a lanthanide donor and a delayed reading to cut background.)
For `Cc1ccc(CN(Cc2cccnc2)C(=S)Nc2cccc(Cl)c2C)cc1`, the TR-FRET ratio was 1420. In the case of `CCOc1ccc(N2CC(C(=O)NCCN3C(=O)S/C(=C\c4cccnc4)C3=O)CC2=O)cc1` (stereo unspecified) it was 1470.

With `COc1cc(/C=N/N=C(\N)c2nonc2N)cc(OC)c1OC`, the TR-FRET ratio is 1490. Turning to `COc1cc(OC)cc(C(=O)Nc2ccc(S(=O)(=O)Nc3cc(C)on3)cc2)c1`, the TR-FRET ratio was 1400. In the case of `Cc1ccc(/C=N\n2c(-c3ccccc3)n[nH]c2=S)s1` it was 1450; in that of `CNC(=S)N1N=C(c2ccccc2)CC1c1ccc(Br)cc1` (stereo unspecified), 1990 (active).

Regarding `COc1ccc(/C=N/Nc2ncnc3sc4c(c23)CCCC4)cc1O`, the TR-FRET ratio was 1360. The result for `O=S(=O)(/N=C(/Nc1ccccc1)c1ccccc1)c1cccs1` reads 1640; that for `Cc1cc(C)c(NC(=O)c2oc3ccccc3c2COc2ccccc2)c(C)c1`, 1540; that for `Cc1ccccc1N1C(=O)C(Oc2ccc(Cl)cc2)C1CNCC1CCCO1` (stereo unspecified), 1310. The result for `O=C(c1ccncc1)c1ccc([N+](=O)[O-])cc1` reads 1700.

Take `Cc1cc(C)c2c(NC(=O)C3CC3)nn(C)c2n1`: the TR-FRET ratio was 1370. In the case of `Cc1ccc(NC(=O)COc2ccc(-n3ccnc3)cc2)cc1Cl` it was 1510; in that of `Cc1cccc2cc(CN(Cc3cccs3)C(c3nnnn3C3CCCC3)C(C)C)c(=O)[nH]c12` (stereo unspecified), 1580; in that of `O=C(COC(=O)/C=C/c1cccc(Cl)c1)NCCc1ccccc1`, 1440.

On to `Cc1cc(Cl)ccc1OCCCC(=O)NCc1ccccn1`, for which the TR-FRET ratio is 1540. Regarding `CC(=O)c1sc2nc(SCC(=O)N3CCCCC3)[nH]c(=O)c2c1C`, the TR-FRET ratio was 1990 (active).

`Cc1ccc(CNC(=O)COc2ccc3c(c2)CCC3)cc1`: the TR-FRET ratio is 1560. In the case of `COc1ccc(C2CC(c3ccccc3)=NN2C(=O)COC(=O)COc2ccccc2)cc1` (stereo unspecified) it was 1620; in that of `c1ccc(CSc2ncnc3c2sc2nc(N4CCOCC4)c4c(c23)CCCC4)cc1`, 2910 (active).

For the compound `COc1ccc2c(Cl)c(C(=O)NCc3ccco3)sc2c1`, the TR-FRET ratio was 1570. On to `Cc1cc(=O)[nH]c(SCC(=O)N2c3ccccc3CC2C)n1` (stereo unspecified), for which the TR-FRET ratio was 1610. Consider `COc1ccc2c(Cl)c(-c3nnco3)sc2c1`, for which the TR-FRET ratio is 2130 (active).

Take `CC(=O)Oc1ccc2c(C)c(CC(C)O)c(=O)oc2c1` (stereo unspecified): the TR-FRET ratio is 1440. The result for `CCOC(=O)c1ccc[n+](CC(=O)Nc2ccccc2OC(F)F)c1` reads 1350. As to `COc1ccccc1C1/C(=C(/O)c2ccc(OC(C)C)cc2)C(=O)C(=O)N1c1cc(C)on1` (stereo unspecified), the TR-FRET ratio is 1930.

As to `Cc1cc(OCCCN2CCN(Cc3ccccc3)CC2)ccc1[N+](=O)[O-]`, the TR-FRET ratio is 2000 (active). On to `Cc1ccc2[nH]c(=O)c(CN(CC3COCCO3)C(=O)Nc3ccccc3C)cc2c1` (stereo unspecified), for which the TR-FRET ratio is 1560. The result for `COc1cccc(NC(=O)CN(C)C(C)C(=O)Nc2ccc(C#N)cc2)c1` (stereo unspecified) reads 1560; that for `CCOC(=O)c1sc(NC(=O)CSc2nnc(-c3ccco3)o2)c(C(=O)OCC)c1C`, 1590; that for `CCN1CCC2(CCN(Cc3cn[nH]c3-c3ccc(OC)c(F)c3)C2)C1` (stereo unspecified), 1730.

The values are drawn from PubChem BioAssay AID1049 (The Scripps Research Institute Molecular Screening Center, 2008).
